Source: the supplement of paper PMC8728848
This excerpt belongs to a sample that is enriched for the strongest signals.

Columns and labels:
Test in all cases: glycan array binding signal (z-score within array); higher = stronger binding
Settings in all cases: glycan notation: IUPAC condensed, linker removed; mutation: D224N
[1] = biological target: Fuc(a1-2)Gal(b1-3)GlcNAc(b1-2)Man(a1-3)[Fuc(a1-2)Gal(b1-3)GlcNAc(b1-2)Man(a1-6)]Man(b1-4)GlcNAc(b1-4)GlcNAc
In short: (§1)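 Negative Z-scores can be read as non-binding. The Z-score is calculated within each array and then averaged across arrays of one protein sequence at different concentrations or buffers and across linkers. Arrays, 3228 in all, were curated from the Consortium for Functional Glycomics database and kept only where the protein sequence was available.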

[2] = biological target: Fuc(a1-2)Gal(b1-3)GlcNAc(b1-3)[Neu5Ac(a2-6)Gal(b1-4)GlcNAc(b1-6)]Gal(b1-4)Glc
In short: as §1

[3] = biological target: Fuc(a1-2)Gal(b1-3)GlcNAc6S
In short: as §1

[4] = biological target: Fuc(a1-2)Gal(b1-4)GlcNAc(b1-3)GalNAc
In short: as §1

[5] = biological target: Fuc(a1-2)Gal(b1-4)GlcNAc(b1-3)[Fuc(a1-2)Gal(b1-4)GlcNAc(b1-6)]GalNAc
In short: as §1

[6] = biological target: Fuc(a1-2)[Gal(a1-3)]Gal(b1-3)GalNAc
In short: as §1

[7] = biological target: Fuc(a1-2)[GalNAc(a1-3)]Gal(b1-3)GlcNAc
In short: as §1

[8] = biological target: Fuc(a1-2)[GalNAc(a1-3)]Gal(b1-4)GlcNAc(b1-3)Gal(b1-4)GlcNAc(b1-3)Gal(b1-4)GlcNAc
In short: as §1

[9] = biological target: Fuc(a1-3)[Gal(b1-4)]Glc6S
In short: as §1

[10] = biological target: Fuc(a1-3)[Gal(b1-4)]GlcNAc(b1-2)Man(a1-3)[Fuc(a1-3)[Gal(b1-4)]GlcNAc(b1-2)Man(a1-6)]Man(b1-4)GlcNAc(b1-4)[Fuc(a1-6)]GlcNAc
In short: as §1

[11] = biological target: Fuc(a1-3)[Gal(b1-4)]GlcNAc(b1-3)Gal(b1-4)[Fuc(a1-3)]GlcNAc(b1-3)Gal(b1-4)[Fuc(a1-3)]GlcNAc
In short: as §1

[12] = biological target: Fuc(a1-3)[Gal(b1-4)]GlcNAc(b1-6)GalNAc
In short: as §1

Gal(a1-2)Gal = biological target: Gal(a1-2)Gal
In short: as §1

Gal(a1-3)GalNAc = biological target: Gal(a1-3)GalNAc
In short: as §1

Gal(b1-3)GlcNAc(b1-2)Man = biological target: Gal(b1-3)GlcNAc(b1-2)Man
In short: as §1

[13] = biological target: Gal(b1-3)GlcNAc(b1-3)Gal(b1-4)GlcNAc(b1-6)[Gal(b1-3)GlcNAc(b1-3)]Gal(b1-4)Glc
In short: as §1

[14] = biological target: Gal(b1-4)GlcNAc(b1-3)Gal(b1-4)GlcNAc(b1-2)[Gal(b1-4)GlcNAc(b1-3)Gal(b1-4)GlcNAc(b1-6)]Man(a1-6)[Gal(b1-4)GlcNAc(b1-3)Gal(b1-4)GlcNAc(b1-2)Man(a1-3)]Man(b1-4)GlcNAc(b1-4)GlcNAc
In short: as §1

[15] = biological target: Gal(b1-4)GlcNAc(b1-3)Gal(b1-4)GlcNAc(b1-3)Gal(b1-4)GlcNAc(b1-3)Gal(b1-4)GlcNAc(b1-2)Man(a1-3)[Gal(b1-4)GlcNAc(b1-3)Gal(b1-4)GlcNAc(b1-3)Gal(b1-4)GlcNAc(b1-3)Gal(b1-4)GlcNAc(b1-2)Man(a1-6)]Man(b1-4)GlcNAc(b1-4)[Fuc(a1-6)]GlcNAc
In short: as §1

[16] = biological target: Gal(b1-4)GlcNAc(b1-3)Gal(b1-4)GlcNAc(b1-3)Gal(b1-4)GlcNAc(b1-3)Gal(b1-4)GlcNAc(b1-3)Gal(b1-4)GlcNAc(b1-2)Man(a1-3)[Gal(b1-4)GlcNAc(b1-3)Gal(b1-4)GlcNAc(b1-3)Gal(b1-4)GlcNAc(b1-3)Gal(b1-4)GlcNAc(b1-3)Gal(b1-4)GlcNAc(b1-2)Man(a1-6)]Man(b1-4)GlcNAc(b1-4)GlcNAc
In short: as §1

[17] = biological target: Gal3S(b1-4)[Fuc(a1-3)]Glc6S
In short: as §1

Gal3S6S(b1-4)GlcNAc = biological target: Gal3S6S(b1-4)GlcNAc
In short: as §1

Gal6S(b1-4)Glc6S = biological target: Gal6S(b1-4)Glc6S
In short: as §1

[18] = biological target: Glc(a1-4)Glc(a1-4)Glc(a1-4)Glc
In short: as §1

[19] = biological target: GlcNAc(a1-4)Gal(b1-4)GlcNAc
In short: as §1

[20] = biological target: GlcNAc(a1-4)Gal(b1-4)GlcNAc(b1-3)Gal(b1-4)GlcNAc(b1-3)Gal(b1-4)GlcNAc
In short: as §1

[21] = biological target: GlcNAc(a1-4)Gal(b1-4)GlcNAc(b1-3)Gal(b1-4)[Fuc(a1-3)]GlcNAc(b1-3)Gal(b1-4)[Fuc(a1-3)]GlcNAc
In short: as §1

[22] = biological target: GlcNAc(b1-3)Gal(b1-4)GlcNAc(b1-3)Gal(b1-4)GlcNAc(b1-2)Man(a1-3)[GlcNAc(b1-3)Gal(b1-4)GlcNAc(b1-3)Gal(b1-4)GlcNAc(b1-2)Man(a1-6)]Man(b1-4)GlcNAc(b1-4)GlcNAc
In short: as §1

[23] = biological target: GlcNAc(b1-3)Gal(b1-4)GlcNAc(b1-3)Gal(b1-4)GlcNAc(b1-2)[GlcNAc(b1-3)Gal(b1-4)GlcNAc(b1-3)Gal(b1-4)GlcNAc(b1-6)]Man(a1-6)[GlcNAc(b1-3)Gal(b1-4)GlcNAc(b1-3)Gal(b1-4)GlcNAc(b1-2)Man(a1-3)]Man(b1-4)GlcNAc(b1-4)[Fuc(a1-6)]GlcNAc
In short: as §1

[24] = biological target: GlcNAc(b1-3)Gal(b1-4)GlcNAc(b1-3)Gal(b1-4)GlcNAc(b1-3)Gal(b1-4)GlcNAc(b1-2)Man(a1-3)[GlcNAc(b1-3)Gal(b1-4)GlcNAc(b1-3)Gal(b1-4)GlcNAc(b1-3)Gal(b1-4)GlcNAc(b1-2)Man(a1-6)]Man(b1-4)GlcNAc(b1-4)[Fuc(a1-6)]GlcNAc
In short: as §1

[25] = biological target: GlcNAc(b1-3)Gal(b1-4)GlcNAc(b1-3)Gal(b1-4)GlcNAc(b1-3)Gal(b1-4)GlcNAc(b1-3)Gal(b1-4)GlcNAc(b1-2)Man(a1-3)[GlcNAc(b1-3)Gal(b1-4)GlcNAc(b1-3)Gal(b1-4)GlcNAc(b1-3)Gal(b1-4)GlcNAc(b1-3)Gal(b1-4)GlcNAc(b1-2)Man(a1-6)]Man(b1-4)GlcNAc(b1-4)GlcNAc
In short: as §1

[26] = biological target: GlcNAc(b1-3)Gal(b1-4)GlcNAc(b1-6)[GlcNAc(b1-3)Gal(b1-3)]GalNAc
In short: as §1

[27] = biological target: GlcNAc(b1-4)[GlcNAc(b1-6)]GalNAc
In short: as §1

[28] = biological target: Kdn(a2-3)Gal(b1-4)[Fuc(a1-3)]GlcNAc
In short: as §1

[29] = biological target: Man(a1-2)Man(a1-2)Man(a1-6)[Man(a1-3)]Man
In short: as §1

Man(a1-3)[Man(a1-6)]Man = biological target: Man(a1-3)[Man(a1-6)]Man
In short: as §1

[30] = biological target: Man(a1-3)[Man(a1-6)]Man(a1-6)[Man(a1-3)]Man
In short: as §1

[31] = biological target: Neu5Ac(a2-3)Gal(b1-4)GlcNAc(b1-3)Gal
In short: as §1

[32] = biological target: Neu5Ac(a2-3)Gal(b1-4)GlcNAc(b1-3)Gal(b1-4)[Fuc(a1-3)]GlcNAc
In short: as §1

[33] = biological target: Neu5Ac(a2-3)Gal(b1-4)GlcNAc(b1-3)[Neu5Ac(a2-3)Gal(b1-4)GlcNAc(b1-6)]GalNAc
In short: as §1

[34] = biological target: Neu5Ac(a2-3)Gal(b1-4)[Fuc(a1-3)]GlcNAc(b1-3)Gal(b1-4)GlcNAc
In short: as §1

[35] = biological target: Neu5Ac(a2-3)Gal(b1-4)[Fuc(a1-3)]GlcNAc(b1-6)[Neu5Ac(a2-3)Gal(b1-3)]GalNAc
In short: as §1

[36] = biological target: Neu5Ac(a2-3)Gal6S(b1-4)[Fuc(a1-3)]GlcNAc
In short: as §1

[37] = biological target: Neu5Ac(a2-6)Gal(b1-4)GlcNAc(b1-2)Man(a1-3)Man(b1-4)GlcNAc(b1-4)GlcNAc
In short: as §1

[38] = biological target: Neu5Ac(a2-6)Gal(b1-4)GlcNAc(b1-2)Man(a1-6)[Man(a1-3)]Man(b1-4)GlcNAc(b1-4)GlcNAc
In short: as §1

[39] = biological target: Neu5Ac(a2-6)Gal(b1-4)GlcNAc(b1-3)Gal(b1-4)GlcNAc(b1-2)Man(a1-3)[Neu5Ac(a2-6)Gal(b1-4)GlcNAc(b1-3)Gal(b1-4)GlcNAc(b1-2)Man(a1-6)]GalNAc
In short: as §1

[40] = biological target: Neu5Ac(a2-6)Gal(b1-4)GlcNAc(b1-3)Gal(b1-4)GlcNAc(b1-3)Gal(b1-4)GlcNAc(b1-2)Man(a1-3)[Neu5Ac(a2-6)Gal(b1-4)GlcNAc(b1-3)Gal(b1-4)GlcNAc(b1-3)Gal(b1-4)GlcNAc(b1-2)Man(a1-6)]GalNAc
In short: as §1

[41] = biological target: Neu5Ac(a2-6)Gal(b1-4)GlcNAc(b1-3)GalNAc
In short: as §1

[42] = biological target: Neu5Ac(a2-8)Neu5Ac(a2-3)Gal(b1-4)Glc
In short: as §1

[43] = biological target: Neu5Ac(a2-8)Neu5Ac(a2-8)Neu5Ac(a2-3)Gal(b1-4)Glc
In short: as §1

[44] = biological target: Neu5Ac(a2-8)Neu5Ac(a2-8)Neu5Ac(a2-3)[GalNAc(b1-4)]Gal(b1-4)Glc
In short: as §1

B1: a L Fucosidase (Thermotoga maritima) (protein)
chain: MASMKPRYKPDWESLREHTVPKWFDKAKFGIFIHWGIYSVPGWATPTGELGKVPMDAWFFQNPYAEWYENSLRIKESPTWEYHVKTYGENFEYEKFADLFTAEKWDPQEWADLFKKAGAKYVIPTTKHHDGFCLWGTKYTDFNSVKRGPKRDLVGDLAKAVREAGLRFGVYYSGGLDWRFTTEPIRYPEDLSYIRPNTYEYADYAYKQVMELVDLYLPDVLWNNMGWPEKGKEDLKYLFAYYYNKHPEGSVNDRWGVPHWDFKTAEYHVNYPGDLPGYKWEFTRGIGLSFGYNRNEGPEHMLSVEQLVYTLVDVVSKGGNLLLNVGPKGDGTIPDLQKERLLGLGEWLRKYGDAIYGTSVWERCCAKTEDGTEIRFTRKCNRIFVIFLGIPTGEKIVIEDLNLSAGTVRHFLTGERLSFKNVGKNLEITVPKKLLETDSITLVLEAVEE
glycan array binding signal (z-score) [1]: 0.227 | glycan array binding signal (z-score) [2]: -0.742 | glycan array binding signal (z-score) [3]: -0.396 | glycan array binding signal (z-score) [4]: 0.144 | glycan array binding signal (z-score) [5]: 0.657 | glycan array binding signal (z-score) [6]: -0.35 | glycan array binding signal (z-score) [7]: 2.8 | glycan array binding signal (z-score) [8]: 0.201 | glycan array binding signal (z-score) [9]: 2.33 | glycan array binding signal (z-score) [10]: 1.05 | glycan array binding signal (z-score) [11]: 0.062 | glycan array binding signal (z-score) [12]: -0.2 | glycan array binding signal (z-score) (Gal(a1-2)Gal): -0.446 | glycan array binding signal (z-score) (Gal(a1-3)GalNAc): -0.41 | glycan array binding signal (z-score) (Gal(b1-3)GlcNAc(b1-2)Man): 0.366 | glycan array binding signal (z-score) [13]: -0.509 | glycan array binding signal (z-score) [14]: 1.93 | glycan array binding signal (z-score) [15]: 0.731 | glycan array binding signal (z-score) [16]: 0.594 | glycan array binding signal (z-score) [17]: 0.443 | glycan array binding signal (z-score) (Gal3S6S(b1-4)GlcNAc): 1.33 | glycan array binding signal (z-score) (Gal6S(b1-4)Glc6S): -0.426 | glycan array binding signal (z-score) [18]: 2.84 | glycan array binding signal (z-score) [19]: -0.293 | glycan array binding signal (z-score) [20]: 0.079 | glycan array binding signal (z-score) [21]: 0.08 | glycan array binding signal (z-score) [22]: 0.079 | glycan array binding signal (z-score) [23]: 0.296 | glycan array binding signal (z-score) [24]: 3.94 | glycan array binding signal (z-score) [25]: -0.204 | glycan array binding signal (z-score) [26]: 1.65 | glycan array binding signal (z-score) [27]: -0.289 | glycan array binding signal (z-score) [28]: 0.051 | glycan array binding signal (z-score) [29]: -0.125 | glycan array binding signal (z-score) (Man(a1-3)[Man(a1-6)]Man): 0.332 | glycan array binding signal (z-score) [30]: 0.223 | glycan array binding signal (z-score) [31]: -0.187 | glycan array binding signal (z-score) [32]: 1.75 | glycan array binding signal (z-score) [33]: 0.483 | glycan array binding signal (z-score) [34]: 1.9 | glycan array binding signal (z-score) [35]: 2.83 | glycan array binding signal (z-score) [36]: -0.732 | glycan array binding signal (z-score) [37]: 1.99 | glycan array binding signal (z-score) [38]: 0.081 | glycan array binding signal (z-score) [39]: 2.02 | glycan array binding signal (z-score) [40]: 10.5 | glycan array binding signal (z-score) [41]: 1.83 | glycan array binding signal (z-score) [42]: -0.893 | glycan array binding signal (z-score) [43]: 0.654 | glycan array binding signal (z-score) [44]: 0.362
